Experiment [1] has as its system Human papillomavirus type 1a protein E7 (residues 44-93). In words: HPV1a E7 fragment binders on microarrays, primary screen, biochemical, small-molecule microarray, residues 44-93, 635 nm fluorescence (AID 1108).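 Further: E7 fragment applied at 1 µg/mL in TBST for 1 h at 4 C; score combines spot fluorescence with its signal to noise ratio.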 The following applies: small-molecule microarray binding, fluorescence 635 nm; higher = more signal.
A short description of experiment [2]: modulators of HCV replicon luciferase signal, primary screen, HCV replication inhibitor project, Huh7 cells, luciferase reporter (AID 1109).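 Further: huh7 hepatoma cells harbouring a luciferase neomycin HCV replicon reporter; luciferase luminescence as measure of HCV replicon replication; test concentration not given here.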 The following applies: 48 h, higher = more signal. On the technique in general: Replicon systems follow genome replication, usually without infectious particles.
Experiment [3] concerns the target Left-right determination factor 2 (Homo sapiens) (UniProt O00292). In words: LEFTY2 binders on small-molecule microarrays, primary screen, biochemical, small-molecule microarray, 635 nm fluorescence scan (AID 1110). The following applies: LEFTY2 binding, higher = more signal.
The target in experiment [4] is Calmodulin-1 (Homo sapiens) (UniProt P0DP23). The experiment is described as follows: CALM1 binders on microarrays, EGTA buffer, profiling panel, biochemical, small-molecule microarray, Cy5-labelled CALM1 (AID 1111).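 Further: labelled calmodulin applied in Tris saline Tween buffer holding calcium plus EGTA and DTT.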 The following applies: Cy5-CALM1 binding fluorescence, higher = more signal.
Experiment [5] has the same target. In words: calcium-bound CALM1 binders on microarrays, profiling panel, artefact control for SMM control-protein annotation, biochemical, small-molecule microarray, Cy5-labelled CALM1, plus calcium (AID 1112).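 Further: score merges spot fluorescence with signal to noise from triplicate slides.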 The following applies: Cy5-CALM1 binding fluorescence, higher = more signal.
The nature of experiment [6]: small-molecule microarray binders of probe aWnt5a, primary screen, biochemical, biotinylated probe, 635/667 nm fluorescence (AID 1113).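 Further: score merges 667 nm fluorescence intensity with signal-to-noise per printed feature.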 The following applies: higher = more signal.
Experiment [7] is described as follows: small-molecule microarray binders of probe aShh, primary screen, biochemical, biotinylated probe, 635/667 nm fluorescence (AID 1114).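 Further: probe is biotin-labelled aShh protein from a stem cell growth factor screen; measures binding of labelled protein to compounds printed on the slide; score merges feature fluorescence at 667 nm with signal-to-noise.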 The following applies: higher = more signal.
Experiment [8] can be described thus: small-molecule microarray binders of probe aNog, primary screen, biochemical, biotinylated probe, 635/667 nm fluorescence (AID 1115).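 Further: probe is biotinylated aNog protein used at 0.15 µg/mL for 1 h at 4 C; z-score combines 667 nm fluorescence of each spot with its signal to noise.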 The following applies: higher = more signal.
Experiment [9] concerns the target Torsin-1A-interacting protein 1 (Homo sapiens) (UniProt Q5JTV8). The experiment is described as follows: LAP1 binders from COS7 cell lysate, primary screen, small-molecule microarray, 635/667 nm fluorescence (AID 1116). The following applies: COS7-hLAP1 lysate binding, 635 nm fluorescence, higher = more signal.
The target of experiment [10] is Alpha-bungarotoxin (Bungarus multicinctus) (UniProt P60615). The experiment is described as follows: alpha-bungarotoxin binders on microarray, profiling panel, artefact control for SMM control protein annotation, biochemical, small-molecule microarray, Alexa647 label, 635/667 nm fluorescence (AID 1117). The following applies: alpha-BTX-A647 binding fluorescence, higher = more signal.

In another experiment the target is Albumin (Bos taurus) (UniProt P02769). In words: bovine serum albumin binders on microarray, profiling panel, artefact control for SMM control protein annotation, biochemical, small-molecule microarray, Alexa647 label, 635/667 nm fluorescence (AID 1118).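 Further: score merges 667 nm emission intensity and signal-to-noise per printed compound spot.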 The following applies: BSA-A647 binding, fluorescence 635 nm, higher = more signal.
Experiment [11] can be described thus: small-molecule microarray binders of probe aXIP, primary screen, biochemical, NeuroSMM set, 635/667 nm fluorescence (AID 1119).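 Further: probe is the protein aXip251-270 applied at 1 µg/mL to compound-printed slides; binding of probe to printed compounds measured as 667 nm fluorescence plus signal to noise.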 The following applies: higher = more signal, called active from +8 up or from −8 down.
Experiment [12] can be described thus: small-molecule binders of probe aNOTCH3, primary screen, biochemical, small-molecule microarray, 635/667 nm fluorescence (AID 1120).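 Further: probe is a biotin-tagged antibody raised against NOTCH3 rather than NOTCH3 protein; score merges spot fluorescence near 667 nm with spot signal to noise.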 The following applies: higher = more signal.
The nature of experiment [13]: small-molecule binders of probe aNOTCH2, primary screen, biochemical, small-molecule microarray, 635/667 nm fluorescence (AID 1121).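 Further: score merges feature fluorescence read at 667 nm with its signal to noise.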 The following applies: higher = more signal.
The target of experiment [14] is Carbonic anhydrase 2 (Homo sapiens) (UniProt P00918). In words: CAII small-molecule binders, profiling panel, biochemical, small-molecule microarray, Alexa647-labelled CAII (AID 1122). The following applies: CAII-A647 binding fluorescence, higher = more signal.
Experiment [15] can be described thus: COS7 lysate on small-molecule microarray, probe aHis, 635 nm (AID 1123).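 Further: z-score combines 667nm fluorescence intensity with signal-to-noise per printed compound spot.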 The following applies: COS7 cell lysate, fluorescence, higher = more signal.
Experiment [16] is described as follows: compound binding in COS7 lysate, probe aLAP1, primary screen, cell lysate, small-molecule microarray (AID 1124).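 Further: lysate comes from COS7 cells expressing LAP1 and is applied at 0.3 µg/mL; score merges spot fluorescence near 667 nm with signal-to-noise over triplicate slides.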 The following applies: probe aLAP1, fluorescence, higher = more signal.
The next experiment concerns Sam68 (KHDRBS1). The experiment is described as follows: Sam68 small-molecule binders, primary screen, biochemical, small-molecule microarray, 635 nm fluorescence (AID 1125).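 Further: score merges 667 nm channel intensity with signal to noise over triplicate slides.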 The following applies: small-molecule microarray binding, higher = more signal.
Experiment [17] deals with Chordin-like protein 2 (CHRDL2). In words: CHRDL2 small-molecule binders, primary screen, biochemical, small-molecule microarray, 635 nm fluorescence (AID 1126).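 Further: printed compound slides probed with Chrdl2 protein at 4 µg/mL for 1 h at 4 C; score merges 667 nm emission intensity with signal to noise over three replicate slides.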 The following applies: small-molecule microarray binding, fluorescence 635 nm; higher = more signal.
Experiment [18] deals with Concanavalin-A (Canavalia ensiformis) (UniProt P02866). The experiment is described as follows: ConA small-molecule binders, primary screen, artefact control for SMM control protein annotation, biochemical, small-molecule microarray, Alexa647 label, 635 nm (AID 1127).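 Further: z combines 667 nm emission intensity with signal-to-noise across three replicate slides.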 The following applies: ConA-A647 binding fluorescence, higher = more signal.

The text below walks through data of PubChem BioAssay.

Calls of active or inactive are those of the source.

Sequence of Left-right determination factor 2 (Homo sapiens) (O00292 whole entry, looked up): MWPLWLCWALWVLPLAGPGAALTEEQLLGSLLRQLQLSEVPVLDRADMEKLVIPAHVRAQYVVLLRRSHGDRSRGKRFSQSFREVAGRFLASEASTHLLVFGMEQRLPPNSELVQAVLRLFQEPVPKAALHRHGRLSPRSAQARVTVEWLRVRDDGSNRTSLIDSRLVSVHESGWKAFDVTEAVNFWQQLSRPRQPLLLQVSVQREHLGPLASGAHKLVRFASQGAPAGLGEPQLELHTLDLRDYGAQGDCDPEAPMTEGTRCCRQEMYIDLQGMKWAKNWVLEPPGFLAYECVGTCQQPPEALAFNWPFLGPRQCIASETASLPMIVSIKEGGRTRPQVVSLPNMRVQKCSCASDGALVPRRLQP
Sequence of Torsin-1A-interacting protein 1 (Homo sapiens) (Q5JTV8 whole entry, looked up): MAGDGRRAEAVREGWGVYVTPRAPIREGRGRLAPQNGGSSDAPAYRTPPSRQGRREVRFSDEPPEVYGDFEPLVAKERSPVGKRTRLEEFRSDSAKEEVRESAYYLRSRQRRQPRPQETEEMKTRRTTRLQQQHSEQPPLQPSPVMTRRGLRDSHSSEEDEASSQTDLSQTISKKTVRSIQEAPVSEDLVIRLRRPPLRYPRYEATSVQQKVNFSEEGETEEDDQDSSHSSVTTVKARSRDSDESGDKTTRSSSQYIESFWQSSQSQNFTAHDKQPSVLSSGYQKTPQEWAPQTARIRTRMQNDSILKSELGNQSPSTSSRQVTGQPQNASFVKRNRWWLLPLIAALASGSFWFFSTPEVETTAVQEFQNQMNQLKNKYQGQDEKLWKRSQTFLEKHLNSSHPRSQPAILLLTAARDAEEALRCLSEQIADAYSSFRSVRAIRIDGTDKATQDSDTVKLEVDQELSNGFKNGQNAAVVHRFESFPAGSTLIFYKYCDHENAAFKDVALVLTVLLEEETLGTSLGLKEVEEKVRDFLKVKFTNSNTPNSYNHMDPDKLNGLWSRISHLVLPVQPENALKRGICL
Sequence of Alpha-bungarotoxin (Bungarus multicinctus) (P60615 whole entry, looked up): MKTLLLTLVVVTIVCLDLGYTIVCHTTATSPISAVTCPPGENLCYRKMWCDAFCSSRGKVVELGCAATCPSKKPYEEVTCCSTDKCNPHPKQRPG
Sequence of Albumin (Bos taurus) (P02769 whole entry, looked up): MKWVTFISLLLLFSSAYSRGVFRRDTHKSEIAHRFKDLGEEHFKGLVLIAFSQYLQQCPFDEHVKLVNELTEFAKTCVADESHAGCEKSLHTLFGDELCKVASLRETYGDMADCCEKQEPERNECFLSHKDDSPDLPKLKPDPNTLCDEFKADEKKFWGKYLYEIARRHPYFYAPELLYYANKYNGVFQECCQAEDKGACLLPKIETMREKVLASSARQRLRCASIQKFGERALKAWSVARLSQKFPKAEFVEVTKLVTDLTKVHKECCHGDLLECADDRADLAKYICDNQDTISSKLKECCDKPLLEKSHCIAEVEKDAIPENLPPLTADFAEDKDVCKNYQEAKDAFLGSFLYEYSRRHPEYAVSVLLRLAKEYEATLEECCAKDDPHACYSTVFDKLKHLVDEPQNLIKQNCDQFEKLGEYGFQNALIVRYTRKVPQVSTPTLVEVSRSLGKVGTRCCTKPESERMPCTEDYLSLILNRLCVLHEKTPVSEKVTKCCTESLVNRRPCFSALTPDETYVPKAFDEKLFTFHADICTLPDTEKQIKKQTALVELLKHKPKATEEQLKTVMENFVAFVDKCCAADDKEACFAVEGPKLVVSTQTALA
Sequence of Concanavalin-A (Canavalia ensiformis) (P02866 whole entry, looked up): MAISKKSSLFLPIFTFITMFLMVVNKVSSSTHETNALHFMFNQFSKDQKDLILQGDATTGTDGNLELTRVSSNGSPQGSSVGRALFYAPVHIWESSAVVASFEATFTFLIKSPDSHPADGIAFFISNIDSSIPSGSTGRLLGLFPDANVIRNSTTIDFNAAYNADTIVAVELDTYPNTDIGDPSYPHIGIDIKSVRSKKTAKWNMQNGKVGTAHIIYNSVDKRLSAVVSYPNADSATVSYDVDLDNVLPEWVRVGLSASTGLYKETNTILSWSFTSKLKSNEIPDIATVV

With `COc1ccc(NC(=O)O[C@H]2[C@H](OC(=O)c3cc4ccccc4[nH]3)[C@@H](OC(=O)c3cc4ccccc4[nH]3)[C@@H](OC)O[C@@H]2CO)cc1`, the composite z-score was -0.548 in experiment [1]; 0.046 in [3]; 0.467 in experiment [4]; -0.206 in experiment [5]; -0.0512 in [6]; 0.0121 in experiment [7]. Further, the composite z-score is -0.0612 in experiment [8]; 1.04 in experiment [9]; 0.243 in experiment [10]; 0.144 in the experiment with Albumin (Bos taurus); -0.235 in experiment [12]; -0.0404 in [13]. Besides, the composite z-score in experiment [14] was 0.541; in [15] it was 1.24; in experiment [16], 0.614; with Sam68 (KHDRBS1), 0.156; in [17] it was -0.113; in experiment [18], -0.586. Also, in experiment [2], the z-score is -1.98. Besides, the composite Z-score in [11] is 0.561 (inactive).
For the compound `COC(=O)[C@@]1(Cc2ccc(F)cc2)[C@H]2c3cc(C(=O)N(C)C)n(Cc4ccc(C)o4)c3C[C@H]2CN1C(=O)c1ccccc1`, the composite z-score is -0.0043 in [1]; -1.14 in experiment [3]; 1.81 in experiment [4]; -0.969 in experiment [5]; 0.749 in experiment [6]; 1.85 in experiment [7]. In addition, the composite z-score is 3.48 in [8]; 5.2 in experiment [9]; -1.73 in [10]; -0.373 in the experiment with Albumin (Bos taurus); 1.6 in experiment [12]; 0.992 in experiment [13]. The composite z-score in experiment [14] was 0.458; in [15], 3.29; in [16], 1.13; with Sam68 (KHDRBS1), 0.47; in experiment [17], -0.852; in experiment [18], -1.67. The compound further gave a z-score in [2] of -0.8. In [11], the composite Z-score was 0.444 (inactive).
Consider `NC(=O)[C@@H]1[C@H]2C(=O)O[C@H](c3ccccc3)[C@H](c3ccccc3)N2[C@H](c2ccc(O)cc2)[C@@]12C(=O)Nc1ccc(C#CC3=CCCCC3)cc12`, for which the composite z-score in [1] is 1.42; in experiment [3], -0.585; in experiment [4], 0.573; in experiment [5], 0.199; in experiment [6], 0.065; in experiment [7], 1.78. Moreover, the composite z-score in experiment [8] was 1.01; in experiment [9], 0.453; in experiment [10], 0.334; with Albumin (Bos taurus), 0.299; in experiment [12], 0.81; in [13], -0.117. The composite z-score in [14] was 0.411; in experiment [15], 2; in [16], 0.331; in the experiment with Sam68 (KHDRBS1), 0.449; in experiment [17] it was -0.0967; in [18], 0.426. For the same compound, in experiment [2], the z-score is -3.23. In addition, the composite Z-score in experiment [11] is 1.1 (inactive).
Turning to `O=C1NC(=O)C2C1C=CC(C(O)c1ccc(I)cc1)N2Nc1ccc(Cl)cc1Cl` (stereo not given), the composite z-score is 1.36 in [1]; -0.562 in experiment [3]; 1.84 in experiment [4]; 0.99 in experiment [5]; -0.0236 in experiment [6]; -0.0056 in experiment [7]. The composite z-score in experiment [8] amounted to 1.66; in experiment [9], 1.05; in experiment [10] it was 1.1; in the experiment with Albumin (Bos taurus), 0.99; in experiment [12], 0.387; in experiment [13], 0.127. The composite z-score in [14] was 0.404; in experiment [15], 1.61; in experiment [16], 0.943; in the experiment with Sam68 (KHDRBS1), 1.22; in experiment [17], -0.776; in experiment [18], 1.09. In [2], this compound showed a z-score of -0.644. Besides, the composite Z-score in [11] was -0.234 (inactive).
As for `OCC1C=C(/C=C/c2ccccc2)CN1Cc1ccccc1Br` (stereo not given), the composite z-score was -0.119 in [1]; 1.14 in experiment [3]; 0.776 in experiment [4]; -0.265 in experiment [5]; 0.0375 in [6]; -0.0553 in experiment [7]. Moreover, the composite z-score in experiment [8] is -0.266; in [9], 0.289; in [10], 1.12; in the experiment with Albumin (Bos taurus) it was 0.718; in experiment [12] it was 0.0694; in experiment [13], -0.0877. The composite z-score in [14] is 0.287; in experiment [15], 0.672; in experiment [16] it was -0.0831; with Sam68 (KHDRBS1), 1.01; in experiment [17], 0.402; in [18], 0.94. In experiment [2], this compound displayed a z-score of -1.92. In addition, in experiment [11], the composite Z-score is 0.466 (inactive).
